Some test systems named below: NCI-H23 lung; NCI-H226 lung; NCI-H322M lung; HOP-62 NSCLC; NCI-H460 lung; HOP-92 NSCLC; NCI-H522 lung; A549/ATCC NSCLC; 786-0 renal; COLO 205 colon; DU-145 prostate; K-562 leukemia; MALME-3M melanoma; MDA-MB-231 breast; RXF 393 renal; SF-268 CNS; SF-295 CNS; SF-539 CNS; UACC-257 melanoma; M14 melanoma.
What all share (test): NCI-60 one-dose screen, 48 h (100 = growth as untreated, 0 = no growth, -100 = all killed)
Common to all, as to conditions: 10 µM unless noted

The values that follow come from PubChem BioAssay (NCI).

The structures appear in SMILES notation. About 83,000 compounds went through this panel and 20% of them were active in at least one assay; those are over-represented in the sample as a whole.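 Single-dose data. Exposure time 48 hours. Values below 10 considered active.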 A number with no mark means an inactive call. Activity calls are given as the source filed them.

As for `Nc1n[nH]c2ccc([C@@H]3Nc4cc5[nH]ncc5cc4[C@H]4C5CCC(C5)[C@@H]34)cc12` (stereo not given in full), the growth in the test with NCI-H23 lung was 27.3%; in the test with NCI-H226 lung, 15%; with NCI-H322M lung, 43%; in the test with HOP-62 NSCLC, 46.9%; with NCI-H460 lung, 7.16% (active); with HOP-92 NSCLC, 58.2%. In addition, the growth with NCI-H522 lung was 13.9%; in the test on A549/ATCC NSCLC it was 24.6%; with 786-0 renal it was 28.3%; in the test with COLO 205 colon, -11.9% (active); with DU-145 prostate, 21.2%; in the test with K-562 leukemia it was 10.6%. Further, the growth with MALME-3M melanoma is 46.9%; in the test with MDA-MB-231 breast it was 12.7%; with RXF 393 renal, -2.95% (active); in the test with SF-268 CNS it was 45.4%; in the test on SF-295 CNS it was 11.8%; with SF-539 CNS it was -11.3% (active). For the same molecule, the growth with UACC-257 melanoma was 67.4%; in the test with M14 melanoma it was -3.7% (active).

For the molecule `COc1ccc(C2C(C#N)=C(N)Oc3c2sc2c(Br)cccc32)cc1` (stereo not given), the growth in the test with NCI-H23 lung was 36.3%; with NCI-H226 lung it was 49.2%; with NCI-H322M lung, 30%; in the test with HOP-62 NSCLC it was 23.7%; with NCI-H460 lung, 12.9%; in the test with HOP-92 NSCLC, 47%. Further, the growth with NCI-H522 lung is -6.29% (active); in the test on A549/ATCC NSCLC it was 35.5%; in the test with 786-0 renal, 29.6%; in the test on COLO 205 colon, 2.31% (active); with DU-145 prostate, 21.4%; with K-562 leukemia, 9.39% (active). Besides, the growth with MALME-3M melanoma was 37%; in the test on MDA-MB-231 breast it was 40.5%; in the test on RXF 393 renal it was 4.42% (active); in the test on SF-268 CNS, 38.7%; in the test on SF-295 CNS, 15.7%; with SF-539 CNS, -12.4% (active). In addition, the growth with UACC-257 melanoma was 65.5%; with M14 melanoma, 6.9% (active).

With `CC[C@H](Nc1nc(N)nc(C)c1C#N)c1nc2cccc(NCCCCCC(=O)NO)c2c(=O)n1-c1ccccc1`, the growth in the test with NCI-H23 lung was 73.3%; in the test with NCI-H226 lung, 75%; with NCI-H322M lung, 75.9%; with HOP-62 NSCLC, 66.2%; with NCI-H460 lung it was 77%; with HOP-92 NSCLC, 27.2%. The growth with NCI-H522 lung is 53.2%; with A549/ATCC NSCLC, 79.3%; in the test on 786-0 renal, 27.5%; in the test with COLO 205 colon it was 86.2%; with DU-145 prostate, 69.5%; in the test with K-562 leukemia it was 77.1%. Moreover, the growth is 52.6% in the test with MALME-3M melanoma; 61.8% in the test with MDA-MB-231 breast; -6.92% (active) with RXF 393 renal; 55.7% with SF-268 CNS; 22.9% in the test with SF-295 CNS; 45.9% in the test with SF-539 CNS. Further, the growth in the test with UACC-257 melanoma is 54.4%; with M14 melanoma it was 71.3%.

As to `CCOC(=O)C1CCN(c2ccc(N3C[C@@H](CNCc4ccc(C(=N)N)cc4)OC3=O)cc2)CC1`, the growth is 97.9% in the test with NCI-H23 lung; 97.2% in the test on NCI-H226 lung; 103% in the test with NCI-H322M lung; 97.5% with HOP-62 NSCLC; 103% in the test with NCI-H460 lung; 90.8% in the test on HOP-92 NSCLC. For the same molecule, the growth was 92.6% in the test on NCI-H522 lung; 104% with A549/ATCC NSCLC; 100% with 786-0 renal; 103% in the test with COLO 205 colon; 98.6% with DU-145 prostate; 99.3% in the test with K-562 leukemia. Moreover, the growth in the test with MALME-3M melanoma is 83.1%; in the test on MDA-MB-231 breast, 99.8%; in the test on RXF 393 renal it was 99.7%; in the test with SF-268 CNS, 100%; with SF-295 CNS, 101%; with SF-539 CNS, 94.4%. The growth in the test with UACC-257 melanoma is 102%; with M14 melanoma it was 94.7%.

As for `CCOC(=O)c1c(C)c2c(n1C)CSc1cc(S(=O)(=O)c3ccccc3)c(=O)[nH]c1-2`, the growth in the test on NCI-H23 lung was 21.7% [100 µM]; in the test with NCI-H226 lung, 24.3% [100 µM]; with NCI-H322M lung it was 28.1% [100 µM]; with HOP-62 NSCLC, 57.5% [100 µM]; in the test with NCI-H460 lung, 9.02% [100 µM] (active); with HOP-92 NSCLC, 8.76% [100 µM] (active). Besides, the growth is 32% [100 µM] in the test on NCI-H522 lung; 32.1% [100 µM] in the test on A549/ATCC NSCLC; 31.4% [100 µM] with 786-0 renal; -27.7% [100 µM] (active) in the test with COLO 205 colon; 25.8% [100 µM] in the test on DU-145 prostate; 31% [100 µM] with K-562 leukemia. In addition, the growth in the test with MALME-3M melanoma was 73.2% [100 µM]; with MDA-MB-231 breast, 31.1% [100 µM]; in the test with RXF 393 renal, 44.3% [100 µM]; with SF-268 CNS, 40.5% [100 µM]; in the test on SF-295 CNS, 27.2% [100 µM]; in the test on SF-539 CNS it was 28.9% [100 µM]. Moreover, the growth in the test on UACC-257 melanoma is 41.9% [100 µM]; in the test with M14 melanoma, 23.7% [100 µM].

Regarding `CCN(CC)CCCNCc1cc(-c2ccccc2)nc2cc(Cl)ccc12`, the growth with NCI-H23 lung was 68.6%; in the test on NCI-H226 lung, 140%; with NCI-H322M lung, 75.5%; in the test on HOP-62 NSCLC, 78.1%; with NCI-H460 lung, 43.3%; in the test on HOP-92 NSCLC it was -20.9% (active). Besides, the growth was 44.2% in the test with NCI-H522 lung; 57.4% with A549/ATCC NSCLC; -27.6% (active) in the test on 786-0 renal; 51.2% with COLO 205 colon; 78.3% in the test with DU-145 prostate; -17.3% (active) with K-562 leukemia. The growth with MALME-3M melanoma is -66.4% (active); with MDA-MB-231 breast it was 22.1%; in the test with RXF 393 renal, 77.2%; in the test on SF-268 CNS, 38.2%; in the test with SF-295 CNS it was 79.9%; in the test on SF-539 CNS, 40.4%. The growth in the test with UACC-257 melanoma was -76.8% (active); in the test with M14 melanoma, -95.3% (active).

`CC[C@H](C)[C@H](NC(=O)[C@H](CCCNC(=N)N)NC(=O)[C@H](Cc1c[nH]c2ccccc12)NC(=O)[C@@H](NC(=O)[C@H](CCCCN)NC(=O)[C@H](CCCCN)NC(=O)[C@@H](NC(=O)[C@@H](NC(=O)[C@@H](NC(=O)[C@H](CCCCN)NC(=O)[C@H](Cc1ccccc1)NC(=O)[C@H](CCCCN)NC(=O)[C@H](CCCCN)NC(=O)[C@H](Cc1ccccc1)NC(=O)[C@@H](NC(=O)[C@@H](N)CCCCN)[C@@H](C)CC)[C@@H](C)O)[C@@H](C)CC)[C@@H](C)CC)C(C)C)C(=O)N[C@@H](Cc1ccccc1)C(=O)NCC(=O)N[C@@H](CCCNC(=N)N)C(=O)N[C@@H](Cc1ccccc1)C(N)=O`: the growth is -37.9% (active) with NCI-H23 lung; 1.83% (active) with NCI-H226 lung; -50.5% (active) in the test on NCI-H322M lung; -41.7% (active) in the test with HOP-62 NSCLC; -5.53% (active) in the test on NCI-H460 lung; -20.3% (active) in the test with HOP-92 NSCLC. Moreover, the growth in the test on NCI-H522 lung is 14.1%; in the test on A549/ATCC NSCLC, -40.6% (active); with 786-0 renal, -31.3% (active); with COLO 205 colon, -55.3% (active); in the test on DU-145 prostate it was -64.4% (active); in the test on K-562 leukemia, 4.14% (active). Further, the growth is -64.4% (active) in the test with MALME-3M melanoma; -70.6% (active) in the test with MDA-MB-231 breast; -2.96% (active) in the test on RXF 393 renal; -23.2% (active) with SF-268 CNS; -34.1% (active) in the test on SF-295 CNS; -69.8% (active) in the test with SF-539 CNS. Besides, the growth in the test with UACC-257 melanoma is 47.3%; in the test with M14 melanoma, -18.4% (active).
